Results on four compounds are retold here after PubChem BioAssay (NCATS).

SMILES strings stand for the structures. Results filed as inconclusive are left out. Activity calls are given as the source filed them. Unless noted, calls follow the shape of the dose curve; as a rule, active = well fitted curve in the direction sought with a large enough effect; inconclusive = small, poorly fitted or top-dose-only effect, or another doubt; inactive = no such curve, though single readings can be large; an effect the other way counts as inactive or inconclusive. A value given as a limit tells only on which side of the number the result lay.

Test [1] has as its target Cytochrome P450 3A4 (Homo sapiens) (UniProt P08684). Kind of test: qHTS Assay for Activators of Cytochrome P450 3A4 (AID 885). Also: nearly all actives have a fitted effect of over 65% in size. A digest of the protocol:
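Activators are scored by enhanced luminescence from CYP3A4 conversion of luciferin-PPXE (25uM, equal to KM) to luciferin, after 60 min at RT with an NADPH-regenerating system.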

The nature of test [2]: Confirmation and Secondary Assay for Modulators of Hemoglobin Beta Chain Splicing at IVS2 654 locus (AID 910).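 Also: HeLa cells stably carrying EGFP split by mutant beta-globin IVS2-654 intron; % of control where 0% means no effect.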 A digest of the protocol:
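HeLa cells stably expressing EGFP interrupted by β-globin IVS2-654 intron, seeded overnight in Opti-MEM/2% FCS, then treated 2 days at 37 °C. Restored splicing read as total peak GFP intensity per well by laser scanning cytometry (488 nm excitation, 500–520 nm emission); 500 nM antisense PNA as control.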

Test [3] in a line: Confirmation and Secondary Assay for Modulators of Hemoglobin Beta Chain Splicing at IVS2 705 locus (AID 930).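 Also: HeLa cells stably expressing the EGFP-705 splicing reporter; GFP fluorescence per well restored by corrected splicing of the IVS2-705 intron in EGFP; % of control where 0% means no effect.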 A digest of the protocol:
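Secondary splice-site specificity test uses HeLa expressing CMV-driven EGFP interrupted by IVS2-705; cells were treated 2 days at 37C with 500 nM antisense PNA as positive control.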

The nature of test [4]: qHTS Assay for Lipid Storage Modulators (AID 1519; calls by dose curve). To be noted: Drosophila S3 cells, BODIPY lipid droplet/cell ratio, laser cytometry, cells loaded with oleic acid; for activity change, negative = inhibition: at 57.5 µM (top of the series). In a few lines: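 Cells seeded at 5,000 per well were treated with compounds over a concentration series and loaded with oleic acid (400 uM, as added). Lipid droplet fluorescence (488 nm excitation, 500-530 nm channel) was read by laser-scanning cytometry and normalized to 20 uM Triacsin C.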

The target in test [5] is Rap guanine nucleotide exchange factor 3 (Homo sapiens) (UniProt O95398). In words: Confirmatory qHTS for antagonist of cAMP-regulated guanine nucleotide exchange factor 3 (EPAC1) (AID 1645880).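 Also: plate controls were DMSO only for no effect and full effect of the ATA control for full effect; nearly all actives have a fitted effect of over 55% in size.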 In a few lines: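 Released BODIPY-GDP fluoresces less than Rap1-bound BODIPY-GDP; the signal is followed at 480/540 nm at 5-min intervals over 30 min, after 5 min at room temperature. Reactions contain 100 nM EPAC1, 250 nM RAP1B-BODIPY-GDP and 50 uM GDP; results are normalized to ATA and DMSO.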
Sequence of Rap guanine nucleotide exchange factor 3 (Homo sapiens) (O95398 whole entry, looked up): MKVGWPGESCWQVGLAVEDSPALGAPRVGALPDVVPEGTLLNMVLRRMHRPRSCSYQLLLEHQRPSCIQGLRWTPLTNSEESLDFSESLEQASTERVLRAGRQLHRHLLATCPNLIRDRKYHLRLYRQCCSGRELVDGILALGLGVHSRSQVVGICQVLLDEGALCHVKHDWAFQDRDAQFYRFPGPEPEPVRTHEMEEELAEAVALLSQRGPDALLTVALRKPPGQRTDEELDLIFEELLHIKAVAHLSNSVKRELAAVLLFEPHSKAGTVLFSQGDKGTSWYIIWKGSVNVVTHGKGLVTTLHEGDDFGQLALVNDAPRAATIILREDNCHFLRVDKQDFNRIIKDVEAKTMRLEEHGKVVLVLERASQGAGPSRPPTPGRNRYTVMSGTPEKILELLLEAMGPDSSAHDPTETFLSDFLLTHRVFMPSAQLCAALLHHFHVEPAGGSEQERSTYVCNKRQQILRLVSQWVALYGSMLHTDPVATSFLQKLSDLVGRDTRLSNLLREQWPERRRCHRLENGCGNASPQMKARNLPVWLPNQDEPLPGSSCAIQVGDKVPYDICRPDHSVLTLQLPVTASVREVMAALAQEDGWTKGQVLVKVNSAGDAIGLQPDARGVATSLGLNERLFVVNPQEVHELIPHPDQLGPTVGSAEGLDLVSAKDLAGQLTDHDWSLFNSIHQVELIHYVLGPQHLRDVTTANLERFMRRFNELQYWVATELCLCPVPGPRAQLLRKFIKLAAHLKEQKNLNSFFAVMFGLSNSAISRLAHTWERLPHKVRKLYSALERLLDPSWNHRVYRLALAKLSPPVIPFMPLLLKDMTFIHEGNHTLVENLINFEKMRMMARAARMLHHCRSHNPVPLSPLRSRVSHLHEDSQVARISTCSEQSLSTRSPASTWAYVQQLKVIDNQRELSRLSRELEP
A general note: qHTS replaces the single test concentration by a dilution series.

Test [6] has the same target. In words: Confirmatory qHTS for agonist of cAMP-regulated guanine nucleotide exchange factor 3 (EPAC1) (AID 1645881).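 Also: EPAC1 catalysed release of BODIPY-GDP from Rap1B seen as fluorescence loss; 100% = effect of cAMP agonist control; nearly all actives have a fitted effect of over 75% in size.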
The target of test [7] is Rap guanine nucleotide exchange factor 4 (Homo sapiens) (UniProt Q8WZA2). In words: Confirmatory qHTS for agonist of cAMP-regulated guanine nucleotide exchange factor 4 (EPAC2) (AID 1645884).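 Also: nucleotide exchange releases bodipy-GDP from Rap1 and this lowers its fluorescence; % is scaled to controls: 0 for no effect and ±100 for the full control effect; nearly all actives have a fitted effect of over 65% in size.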
Sequence of Rap guanine nucleotide exchange factor 4 (Homo sapiens) (Q8WZA2 whole entry, looked up): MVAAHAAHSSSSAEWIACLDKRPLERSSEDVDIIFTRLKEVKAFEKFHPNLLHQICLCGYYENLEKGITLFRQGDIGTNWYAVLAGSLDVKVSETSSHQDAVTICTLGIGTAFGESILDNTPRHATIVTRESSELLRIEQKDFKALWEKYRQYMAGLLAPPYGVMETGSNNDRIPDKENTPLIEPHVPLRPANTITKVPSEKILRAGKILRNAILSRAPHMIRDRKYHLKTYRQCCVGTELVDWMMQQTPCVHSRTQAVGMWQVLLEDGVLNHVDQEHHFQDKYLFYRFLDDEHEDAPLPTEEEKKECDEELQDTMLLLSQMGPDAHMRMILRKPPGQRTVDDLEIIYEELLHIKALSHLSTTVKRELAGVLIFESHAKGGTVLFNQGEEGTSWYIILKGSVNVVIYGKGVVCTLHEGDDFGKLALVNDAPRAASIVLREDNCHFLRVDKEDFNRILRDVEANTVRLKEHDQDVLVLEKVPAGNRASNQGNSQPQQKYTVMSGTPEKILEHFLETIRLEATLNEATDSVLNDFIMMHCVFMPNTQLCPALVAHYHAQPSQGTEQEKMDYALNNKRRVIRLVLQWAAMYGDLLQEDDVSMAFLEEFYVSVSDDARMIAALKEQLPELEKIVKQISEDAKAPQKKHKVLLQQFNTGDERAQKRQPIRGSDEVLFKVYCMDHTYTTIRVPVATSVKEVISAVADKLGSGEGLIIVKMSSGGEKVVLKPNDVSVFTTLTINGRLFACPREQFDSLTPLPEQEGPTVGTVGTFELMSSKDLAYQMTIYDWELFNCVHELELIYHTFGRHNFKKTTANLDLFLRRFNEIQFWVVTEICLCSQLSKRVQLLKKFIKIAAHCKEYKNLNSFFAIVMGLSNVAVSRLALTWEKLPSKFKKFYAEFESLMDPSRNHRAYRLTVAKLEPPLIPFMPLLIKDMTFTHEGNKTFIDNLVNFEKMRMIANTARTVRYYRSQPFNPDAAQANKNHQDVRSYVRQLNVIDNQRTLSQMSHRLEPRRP
Test [8] has the same target. In words: Confirmatory qHTS for antagonist of cAMP-regulated guanine nucleotide exchange factor 4 (EPAC2) (AID 1645885). Also: % is scaled to controls: 0 for no effect and ±100 for the full control effect; nearly all actives have a fitted effect of over 25% in size.
Test [9] concerns the target Cytochrome P450 3A4 (Homo sapiens) (UniProt P08684). In words: qHTS Assay for Inhibitors and Substrates of Cytochrome P450 3A4 (AID 884). Also: % is scaled to controls: 0 for no effect and ±100 for the full control effect; nearly all actives have a fitted effect of over 50% in size. A digest of the protocol: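 Luminescent readout of luciferin produced by CYP3A4 (20 nM) dealkylation of Luciferin-PPXE, 25 uM (its KM). NADPH-driven reaction ran 60 min at RT after 10 min compound preincubation; data scaled to 57 uM ketoconazole as 100% inhibition.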

For test [10], the target named is Ubiquitin carboxyl-terminal hydrolase 1 (Homo sapiens) (UniProt O94782). In words: Inhibitors of USP1/UAF1: Pilot qHTS (AID 504865).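 Also: rhodamine fluorescence freed from ubiquitin-rhodamine substrate followed over time; top concentration of the series differs between compounds; % is scaled to controls: 0 for no effect and ±100 for the full control effect; nearly all actives have a fitted effect of over 35% in size.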 In a few lines: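 USP1/UAF1 complex at 1 nM preincubated 15 min at room temperature with compound, then Ub-Rho substrate added at 150 nM final. Fluorescence (480/540 nm) read kinetically in 50 mM HEPES pH 7.8, 0.5 mM EDTA, 1 mM TCEP, 0.1 mg/ml BSA, 0.01% Tween-20.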
Sequence of Ubiquitin carboxyl-terminal hydrolase 1 (Homo sapiens) (O94782 whole entry, looked up): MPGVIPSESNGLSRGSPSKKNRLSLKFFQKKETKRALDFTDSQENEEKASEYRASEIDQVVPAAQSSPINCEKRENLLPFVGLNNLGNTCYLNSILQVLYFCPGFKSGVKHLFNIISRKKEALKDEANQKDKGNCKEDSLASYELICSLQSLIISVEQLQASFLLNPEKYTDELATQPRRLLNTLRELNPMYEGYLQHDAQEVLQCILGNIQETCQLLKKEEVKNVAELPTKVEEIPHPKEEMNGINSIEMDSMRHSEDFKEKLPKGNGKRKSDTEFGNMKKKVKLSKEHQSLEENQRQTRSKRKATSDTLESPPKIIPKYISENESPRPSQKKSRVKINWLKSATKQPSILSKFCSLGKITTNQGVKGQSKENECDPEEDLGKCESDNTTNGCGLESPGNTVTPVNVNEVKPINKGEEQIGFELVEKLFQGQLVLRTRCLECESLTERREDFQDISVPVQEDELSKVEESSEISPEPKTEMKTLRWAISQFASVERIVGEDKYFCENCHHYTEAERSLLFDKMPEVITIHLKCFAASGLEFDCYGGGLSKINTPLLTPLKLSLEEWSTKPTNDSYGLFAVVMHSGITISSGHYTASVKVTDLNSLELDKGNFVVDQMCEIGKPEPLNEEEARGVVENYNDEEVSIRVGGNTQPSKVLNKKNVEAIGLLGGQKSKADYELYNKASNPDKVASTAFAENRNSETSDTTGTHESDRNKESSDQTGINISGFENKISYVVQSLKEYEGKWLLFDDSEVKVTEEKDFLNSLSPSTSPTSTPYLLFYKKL

The target of test [11] is Lysosomal acid glucosylceramidase (Homo sapiens) (UniProt P04062). In words: Glucocerebrosidase-p2 (AID 348; in the data active = potency below about 10 µM; also: potency is read from the fitted curve at half-maximal effect). The following applies: purified GBA, blue fluorogenic substrate, 40 min. A digest of the protocol: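 Normal human glucocerebrosidase (0.2 nM) with blue fluorogenic substrate (80 uM final) in citrate/phosphate pH 5.9 with 10mM sodium taurocholate, 0.01% tween-20; 40 min RT, NaOH/glycine stop; fluorescence Ex 365/Em 440; AC50 from a titration from 0.6 nM upwards.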
Sequence of Lysosomal acid glucosylceramidase (Homo sapiens) (P04062 whole entry, looked up): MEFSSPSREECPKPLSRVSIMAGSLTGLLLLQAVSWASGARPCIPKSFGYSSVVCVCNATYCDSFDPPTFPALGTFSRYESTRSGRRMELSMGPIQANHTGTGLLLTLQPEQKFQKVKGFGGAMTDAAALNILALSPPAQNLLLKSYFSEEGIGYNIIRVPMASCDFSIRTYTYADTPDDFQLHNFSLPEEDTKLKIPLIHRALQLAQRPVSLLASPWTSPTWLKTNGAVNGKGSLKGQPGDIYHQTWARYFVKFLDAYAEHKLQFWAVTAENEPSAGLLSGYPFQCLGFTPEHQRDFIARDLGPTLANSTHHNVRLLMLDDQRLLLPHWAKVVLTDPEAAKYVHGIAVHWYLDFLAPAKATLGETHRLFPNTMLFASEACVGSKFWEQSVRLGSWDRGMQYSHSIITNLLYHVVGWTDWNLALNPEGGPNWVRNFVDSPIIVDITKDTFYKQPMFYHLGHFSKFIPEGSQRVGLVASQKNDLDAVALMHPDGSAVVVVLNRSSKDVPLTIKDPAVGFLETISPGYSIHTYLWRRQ

The nature of test [12]: AP1 Signaling Pathway (AID 357; active = well fitted curve in either direction with a large enough effect, not every such curve was filed as active;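 also: ME-180 reporter cells stimulated with EGF at its EC50 level; % is scaled to controls: 0 for no effect and ±100 for the full control effect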). To be noted: ME-180 AP-1-bla reporter, EGF-induced, beta-lactamase ratio, 5 h; at 7.69 µM (top of the series) unless noted. A digest of the protocol:
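A ratiometric CCF4 readout (405 nm excitation; 460 and 530 nm emission) quantified AP-1-driven beta-lactamase in ME-180 cells after 5 h with compound and EC50 EGF; AC50 values were derived for activators and inhibitors.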

Test [13] has as its target Cytochrome P450 1A2 (Homo sapiens) (UniProt P05177). In words: p450-cyp1a2 (AID 410; calls by dose curve; also: potency is read from the fitted curve at half-maximal effect;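 as to activity change, negative = inhibition: -100% = full effect of reference inhibitor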). A digest of the protocol: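 20nM CYP1A2, 100uM Luciferin-ME (=Km), 100mM KPO4; cpd 10 min RT; +NADPH regen, 60 min RT; stop/detect 20 min; luminescence. Normalized to furafylline 57 uM = full inhibition.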
Test [14] in a line: NFAT Signaling Pathway (AID 444; active = well fitted curve in either direction with a large enough effect, not every such curve was filed as active;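 also: carbachol stimulus at about its EC50 of 1 µM final; % is scaled to controls: 0 for no effect and ±100 for the full control effect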). The following applies: Jurkat NFAT-bla M1, carbachol, beta-lactamase ratio, 5 h; at 7.69 µM (top of the series) unless noted. A digest of the protocol:
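Jurkat cells with NFAT-driven β-lactamase reporter and co-expressed M1 receptor, stimulated with carbachol (final 1 uM, ~EC50), compound titration, 5 h at 37 °C. CCF4 loaded 1 h at RT; 460/530 nm ratio gave %activity and AC50.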

A short description of test [15]: Stat Signaling Pathway (AID 446; active = well fitted curve in either direction with a large enough effect, not every such curve was filed as active;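 also: ME-180 cervical cancer cells given 40 pM IL-6 alongside compound; SIE-controlled beta-lactamase reporter measured as 460/530 nm FRET emission ratio; % is scaled to controls: 0 for no effect and ±100 for the full control effect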). To be noted: ME-180 (cervical carcinoma) SIE beta-lactamase reporter, IL-6 stimulated, 5 h; at 7.69 µM (top of the series) unless noted. In a few lines: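 Emission at 460 and 530 nm (excitation 405 nm) reports SIE-controlled beta-lactamase in ME-180 cells. Cells received compound with 40 pM IL-6 for 5 hrs at 37 C; data scaled between 300 pM IL-6 and 125 nM JAK-inhibitor controls.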

Test [16] deals with Glucocorticoid receptor (Homo sapiens) (UniProt P04150). In words: GR-GFP Redistribution (AID 450;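 active = compounds whose dose series gives a full or clear partial fitted curve of increased nuclear translocation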; also: potency is read from the fitted curve at half-maximal effect). The following applies: U2OS GR-GFP nuclear translocation, laser cytometry, 2 h.
Sequence of Glucocorticoid receptor (Homo sapiens) (P04150 whole entry, looked up): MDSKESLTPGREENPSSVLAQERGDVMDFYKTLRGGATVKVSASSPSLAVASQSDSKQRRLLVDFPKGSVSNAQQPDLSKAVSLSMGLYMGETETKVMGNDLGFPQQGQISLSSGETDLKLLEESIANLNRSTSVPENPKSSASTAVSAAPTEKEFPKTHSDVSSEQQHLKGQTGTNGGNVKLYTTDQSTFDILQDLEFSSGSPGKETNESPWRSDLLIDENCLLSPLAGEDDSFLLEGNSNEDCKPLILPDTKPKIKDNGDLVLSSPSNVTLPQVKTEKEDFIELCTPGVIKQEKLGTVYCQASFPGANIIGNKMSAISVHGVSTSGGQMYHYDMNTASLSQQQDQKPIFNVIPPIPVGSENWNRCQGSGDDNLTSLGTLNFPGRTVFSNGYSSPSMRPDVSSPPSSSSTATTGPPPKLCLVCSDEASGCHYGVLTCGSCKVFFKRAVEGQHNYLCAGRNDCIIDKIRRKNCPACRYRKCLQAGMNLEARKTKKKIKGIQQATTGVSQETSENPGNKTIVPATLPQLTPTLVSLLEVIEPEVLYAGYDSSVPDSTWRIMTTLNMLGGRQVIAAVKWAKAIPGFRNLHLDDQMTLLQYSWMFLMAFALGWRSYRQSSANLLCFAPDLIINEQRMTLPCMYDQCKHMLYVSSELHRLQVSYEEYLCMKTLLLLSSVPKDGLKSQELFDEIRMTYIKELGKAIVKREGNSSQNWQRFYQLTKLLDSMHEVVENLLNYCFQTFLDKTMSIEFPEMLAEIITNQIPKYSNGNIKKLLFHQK
Test [17] has the same target. In words: GR-EFC Redistribution (AID 451; calls by dose curve; also: potency is read from the fitted curve at half-maximal effect). The following applies: CHO-K1 GR-EFC translocation, beta-gal luminescence, 2 h. A digest of the protocol:
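CHO-K1 cells expressing nuclear EA and GR-ED fragments of b-gal; compounds titrated up to 46 uM final, 2 h at 37 C. GR nuclear translocation read as complemented b-gal luminescence after 1 h RT detection.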

The target of test [18] is Mitogen-activated protein kinase 10 (Mus musculus) (UniProt Q61831). In words: JNK3 AlphaScreen Assay (AID 530; active = well fitted curve in either direction with a large enough effect, not every such curve was filed as active;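 also: kinase came from lysate of stimulated human HepG2 cells; signal reports phosphorylation of biotinylated GST-cJun 1-79 at Ser73 with 10 µM ATP; % is scaled to controls: 0 for no effect and ±100 for the full control effect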). A digest of the protocol: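 HepG2 lysate (IL-1b/TNFa pre-activated) + biotin-GST-cJun 1-79 + anti-pSer73 cJun; cpd titration, 15 min RT; ATP 10 uM start; Tris pH 7.6, MgCl2, DTT, vanadate; beads in EDTA buffer; AlphaScreen.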
In general terms: Alpha assays give light when donor and acceptor beads are brought close together.

Test [19] has as its target 3',5'-cyclic-AMP phosphodiesterase 4B (Homo sapiens) (UniProt Q07343). In words: qHTS Assay for Inhibitors of PDE-IV (AID 607; active = well fitted activation curve with a large enough effect in the main read-out, with a control signal flat, not every such curve was filed as active; also: % of control where 0% means no effect). A digest of the protocol: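 The readout is membrane depolarisation from a cAMP-sensing CNG channel, detected with a potential dye at ex 535/em 590. Cells were HEK293-derived (endogenous PDE-IV) at 1000 cells/well, titrated up to 22.9 uM final.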

Test [20] addresses Dual specificity protein kinase CLK4 (Homo sapiens) (UniProt Q9HAZ1). In words: qHTS Assay for Inhibitors of CDC-like Kinase 4 (Kinase-Glo Assay) (AID 1770). Also: % is scaled to controls: 0 for no effect and ±100 for the full control effect; nearly all actives have a fitted effect of over 65% in size. A digest of the protocol:
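25 nM Clk4 with 100 uM RS repeat peptide and 1 uM ATP (final) in Tris pH7.5, 10 mM MgCl2, 4.5 h at room temperature. Remaining ATP measured by Kinase-Glo luciferase luminescence.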

The mark [21] stands for this setting: measured here: cell count channel max response.
Setting [22] is: measured here: lipid channel max response.

Sequence of Cytochrome P450 3A4 (Homo sapiens) (P08684 whole entry, looked up): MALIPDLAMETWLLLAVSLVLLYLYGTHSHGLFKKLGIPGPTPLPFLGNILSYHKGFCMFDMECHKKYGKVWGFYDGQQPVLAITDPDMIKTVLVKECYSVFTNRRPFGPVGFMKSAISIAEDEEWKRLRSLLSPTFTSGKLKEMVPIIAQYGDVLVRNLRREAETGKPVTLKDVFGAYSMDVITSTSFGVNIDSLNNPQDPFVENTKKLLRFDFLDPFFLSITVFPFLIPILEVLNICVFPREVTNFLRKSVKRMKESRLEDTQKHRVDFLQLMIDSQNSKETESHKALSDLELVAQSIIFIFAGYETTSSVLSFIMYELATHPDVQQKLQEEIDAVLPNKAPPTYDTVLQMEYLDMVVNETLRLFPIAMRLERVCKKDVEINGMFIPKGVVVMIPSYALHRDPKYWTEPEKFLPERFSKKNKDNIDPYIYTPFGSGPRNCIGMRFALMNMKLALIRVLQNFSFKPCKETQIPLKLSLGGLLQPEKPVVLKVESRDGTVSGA
Sequence of Cytochrome P450 1A2 (Homo sapiens) (P05177 whole entry, looked up): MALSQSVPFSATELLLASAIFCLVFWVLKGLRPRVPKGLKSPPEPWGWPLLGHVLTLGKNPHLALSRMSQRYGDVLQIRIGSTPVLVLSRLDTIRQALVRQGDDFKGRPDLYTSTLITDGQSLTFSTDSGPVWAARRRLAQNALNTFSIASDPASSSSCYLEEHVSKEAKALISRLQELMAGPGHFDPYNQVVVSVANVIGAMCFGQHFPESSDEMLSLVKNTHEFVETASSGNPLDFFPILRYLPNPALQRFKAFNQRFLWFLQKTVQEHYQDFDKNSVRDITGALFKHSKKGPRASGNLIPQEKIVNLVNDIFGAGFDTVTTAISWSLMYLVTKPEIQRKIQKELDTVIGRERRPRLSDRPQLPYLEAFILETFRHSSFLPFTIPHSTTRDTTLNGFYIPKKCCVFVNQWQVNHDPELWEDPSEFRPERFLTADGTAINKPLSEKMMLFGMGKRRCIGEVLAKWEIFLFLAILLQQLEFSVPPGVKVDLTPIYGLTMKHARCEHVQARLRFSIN

Turning to `COc1cc(-c2coc3cc(OCc4ccccc4)c(OC)c(O)c3c2=O)cc(O)c1OC`, the Potency result in test [1], in test [2], in test [5], in test [6], in test [7] and in test [8] was “inactive” each time. Also, the result in test [3] was inactive. Besides, in [4], the activity change, negative = inhibition is -4.72% (inactive). For the same compound, the max response in test [4] (setting [21]) is -3.67%; in test [4] (setting [22]) it was -4.66%.

As for `CC(=O)OC1CC2C(C)(C)CCC(=O)[C@@]2(C)C2CC[C@@]3(C)C(c4ccoc4)OC(=O)C4OC43[C@]12C` (stereo partly drawn), the Potency result in [9], in test [2], in [10], in test [5], in test [6] and in test [7] was “inactive” in each case. Also, the Potency entry in test [8] was “inactive”. For the same compound, the compound was called inactive in [3]. In addition, in [4], the activity change, negative = inhibition is 2.56% (inactive). Moreover, the max response was found to be 0.203% in test [4] (setting [21]) and 3.26% in test [4] (setting [22]).

Consider `COc1ccc(-c2nc3cnc(OC)nc3n(-c3ccc(OC)cc3)c2=O)cc1`, for which the Potency was > 11.4 µM (inactive) in test [11], 0.316 µM (active) in [13], > 9.22 µM (inactive) in [16] and > 46 µM (inactive) in test [17]. The activity change, negative = inhibition in [12] was -4.28% (inactive); in [14], 5.9% (inactive); in test [4] it was -15.7% (inactive). In addition, the activity, negative = inhibition in test [15] is -4.51% (inactive). Further, the Potency result in test [18], in [19], in test [1], in test [20] and in [10] was “inactive” in each case. Also, the max response is 29.3% in [4] (setting [21]) and 4.55% in test [4] (setting [22]).

Regarding `COc1cc2c3cc1Oc1c(OC)c(OC)cc4c1[C@@H](Cc1ccc(O)c(c1)Oc1ccc(cc1)C[C@@H]3N(C)CC2)N(C)CC4`, the Potency result in [13] and in test [18] was “inactive” in each case. Besides, the Potency in test [16] and in [17] was > 46 µM (inactive) each time. Besides, the activity change, negative = inhibition in test [4] is 6.85% (inactive). Also, the values for the max response in test [4] (setting [21]) and in [4] (setting [22]) were 20.8% and 29.4%, respectively.
